Each sequence was assayed on THRa:RXRa (NR concentration 90 nM, RXRa partner concentration 90 nM) (assay: PBM binding z-score (relative to random genomic background probes); higher = stronger binding; sequences stand for … in GC…GCGATTGACAGCGTAGAATGAAGG).
Procedure, shortened: (§1)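 Probes were double-stranded and carried 34-nt variable regions with direct-repeat seeds, single-nucleotide variants, half-site ablations and random human genomic background sequences, printed on custom Agilent 4×180K protein-binding microarrays. Arrays were incubated 1 h with ligand-free nuclear receptor dimers in PBS pH 7.4, 2% milk, 0.02% Triton X-100, 1 mM DTT, 0.2 mg/mL BSA and 0.4 mg/ml salmon testes DNA. Antibodies against each partner (one per run) detected binding, and scanned fluorescence was regression-normalized. Binding z-scores use the random background probes as reference.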
With TCTCGGAGGACACGAAAGGCCAGAGCTCGACATC the PBM binding z-score was 1.54.
TGTCAAAGTTCAAAGGTAACGGAAGTATCCACAC showed a PBM binding z-score of 2.99.
GCTGCTAGATCAGGTTGGTCAGCTAACGGGTACG showed a PBM binding z-score of -0.611.
For TCATATAGGTAAATCCTAGGTGAAAGTCCGATCT, the PBM binding z-score was 1.96.
For GCTTACGGGTCAAAGGCTATAGCATGAATAGAAT, the PBM binding z-score was 2.45.
TCAAGTAGGTTAGGGGCATTCAGAATGGCGTCGA was tested, and the PBM binding z-score was 1.45.
In the case of ATCTCAAGGTAACAAGTTCAGTGAAAGAGAGGAC, the PBM binding z-score is reported as 2.16.
Work on CCGACTGGGGCAGAAAGGTTACTATACCATCCGG yielded a PBM binding z-score of 0.534.
Work on CTCGAAAGGTCGTGCTCAGGTGCGTATACCAAAC yielded a PBM binding z-score of 2.69.
Sequence CCGACTGGGGCATAAGGGTACCATAAGCCAGCCC has a PBM binding z-score of -0.0868.
Work on TGTCAAAGTTGAAAGGTAACGTAAGTATCCACAC yielded a PBM binding z-score of 1.77.
TCGAGTAGGTAAGGGGCATTCAGAATGGCGTCGA showed a PBM binding z-score of -0.336.
CCTACTGGGCCATTCAGAGGTCATTGGTCATATG was tested, and the PBM binding z-score was 3.14.
CAAACTAGGTCAAAGTCAAAGTCGGTTTGTGCCA was tested, and the PBM binding z-score was 2.81.
Work on CAAACTAGGTCAAGAGGTCAACGTCCGCTTCCCG yielded a PBM binding z-score of 4.5.
CATACAGGGTCAGCTAGGCCAGAGTCGGGACGGC was tested, and the PBM binding z-score was 3.08.
Sequence GCTTGTATATCAAGGTTAAGAAAGACTAAGCTAA has a PBM binding z-score of 1.24.
ATATGTAGGTTAGCGGGTCATTCAGTTTGCGCAT showed a PBM binding z-score of 2.06.
CGTCCAAGGTCGATGCTAGGTCAGTGAAAGCATT was tested, and the PBM binding z-score was 3.28.
In the case of GCAGACAGGTGAAACGCAGGTTACTCAGGGTGGC, the PBM binding z-score is reported as 1.88.
CGTCCAAGGTCATAGTAGGTCAGTGAAGACAGAT showed a PBM binding z-score of 4.94.
In the case of ATCTCTAGGTAAGACTCAGTTCTGTGAAGAACGC, the PBM binding z-score is reported as 0.394.
In the case of TCTCCTAGGTCAACGATGGTCAGCTAATCTGCTA, the PBM binding z-score is reported as 3.32.
For GGAATGAGGGCATTCGAGTTGATAGCATGGCGAT, the PBM binding z-score was 3.3.
GGAACGAGGGCAAGTTGAGAGCAGAGTTTGATGG was tested, and the PBM binding z-score was 1.45.
TCTTGTAAATCAACAGGAGGTTAAGAAAGATCGA was tested, and the PBM binding z-score was 0.911.
In the case of CTACCAAGGTGAACAAGATCGTTGATTACTATTC, the PBM binding z-score is reported as 1.66.
In the case of ATCTGTAGGTAACAAGTTCAGTGAAAGAGAGGAC, the PBM binding z-score is reported as 1.26.
CCGAGCAGGTTATGGGGCATTCAGGCAACGGTGA showed a PBM binding z-score of 0.573.
GGAACGTGGGCAAGTTGATAGCAGAGTTTGATGG gave a PBM binding z-score of -0.685.
In the case of TCGGGTAGGTTAGGGGCATTCAGAATGGCGTCGA, the PBM binding z-score is reported as 2.44.
Work on ACTGGGAGGACAAAGGTCAGAGCTACGCCAGTGA yielded a PBM binding z-score of 3.85.
In the case of CGTCCAAGGTCTATGCTAGGTCAGTGAAAGCATT, the PBM binding z-score is reported as 2.21.
With TCGAGAAGGTTACCAATGGGGCATTCAGCTTTCT the PBM binding z-score was 0.779.
Sequence GCATATAGGTAATACAAGCTGAAAGTCCGATTGT has a PBM binding z-score of -0.299.
Sequence TCTTGTAGATCAACAAGAGGTTAAGAAAGATCGA has a PBM binding z-score of 1.22.
In the case of ACTAGCAGGCCATGGGTCACTCAAGATTAGTCCG, the PBM binding z-score is reported as 1.42.
For CGAACTAGGTAAGAACAGGACAGTGAAGGATGAT, the PBM binding z-score was 0.664.
ACTAGTTCGTCAGCTGAGGTCACACACAATTCGG was tested, and the PBM binding z-score was 4.66.
For TAGCCTGGGTCATTGGGCCAGTATAGTACGCATC, the PBM binding z-score was 1.99.

What follows are sequences tested on THRa homodimer (NR concentration 90 nM) in the same assay as above.
Procedure, shortened: as §1
TCTCGGAGGACACGAAAGGCCAGAGCTCGACATC gave a PBM binding z-score of 0.338.
With TGTCAAAGTTCAAAGGTAACGGAAGTATCCACAC the PBM binding z-score was 0.158.
GCTGCTAGATCAGGTTGGTCAGCTAACGGGTACG was tested, and the PBM binding z-score was -0.864.
TCATATAGGTAAATCCTAGGTGAAAGTCCGATCT showed a PBM binding z-score of 0.368.
GCTTACGGGTCAAAGGCTATAGCATGAATAGAAT gave a PBM binding z-score of -0.68.
With TCAAGTAGGTTAGGGGCATTCAGAATGGCGTCGA the PBM binding z-score was 0.575.
With ATCTCAAGGTAACAAGTTCAGTGAAAGAGAGGAC the PBM binding z-score was 1.54.
With CCGACTGGGGCAGAAAGGTTACTATACCATCCGG the PBM binding z-score was -0.377.
For CTCGAAAGGTCGTGCTCAGGTGCGTATACCAAAC, the PBM binding z-score was 0.271.
For CCGACTGGGGCATAAGGGTACCATAAGCCAGCCC, the PBM binding z-score was -0.457.
TGTCAAAGTTGAAAGGTAACGTAAGTATCCACAC showed a PBM binding z-score of -0.382.
With TCGAGTAGGTAAGGGGCATTCAGAATGGCGTCGA the PBM binding z-score was -0.325.
CCTACTGGGCCATTCAGAGGTCATTGGTCATATG was tested, and the PBM binding z-score was 1.34.
For CAAACTAGGTCAAAGTCAAAGTCGGTTTGTGCCA, the PBM binding z-score was 0.817.
For CAAACTAGGTCAAGAGGTCAACGTCCGCTTCCCG, the PBM binding z-score was 2.96.
For CATACAGGGTCAGCTAGGCCAGAGTCGGGACGGC, the PBM binding z-score was 0.802.
With GCTTGTATATCAAGGTTAAGAAAGACTAAGCTAA the PBM binding z-score was -0.21.
ATATGTAGGTTAGCGGGTCATTCAGTTTGCGCAT was tested, and the PBM binding z-score was 1.08.
Work on CGTCCAAGGTCGATGCTAGGTCAGTGAAAGCATT yielded a PBM binding z-score of 1.45.
GCAGACAGGTGAAACGCAGGTTACTCAGGGTGGC gave a PBM binding z-score of -0.27.
With CGTCCAAGGTCATAGTAGGTCAGTGAAGACAGAT the PBM binding z-score was 2.97.
Work on ATCTCTAGGTAAGACTCAGTTCTGTGAAGAACGC yielded a PBM binding z-score of 0.633.
In the case of TCTCCTAGGTCAACGATGGTCAGCTAATCTGCTA, the PBM binding z-score is reported as 1.59.
For GGAATGAGGGCATTCGAGTTGATAGCATGGCGAT, the PBM binding z-score was 0.191.
For GGAACGAGGGCAAGTTGAGAGCAGAGTTTGATGG, the PBM binding z-score was 0.0177.
Work on TCTTGTAAATCAACAGGAGGTTAAGAAAGATCGA yielded a PBM binding z-score of -0.242.
CTACCAAGGTGAACAAGATCGTTGATTACTATTC gave a PBM binding z-score of 0.798.
ATCTGTAGGTAACAAGTTCAGTGAAAGAGAGGAC was tested, and the PBM binding z-score was 0.755.
CCGAGCAGGTTATGGGGCATTCAGGCAACGGTGA showed a PBM binding z-score of 0.0585.
Sequence GGAACGTGGGCAAGTTGATAGCAGAGTTTGATGG has a PBM binding z-score of -0.691.
Work on TCGGGTAGGTTAGGGGCATTCAGAATGGCGTCGA yielded a PBM binding z-score of 1.61.
With ACTGGGAGGACAAAGGTCAGAGCTACGCCAGTGA the PBM binding z-score was 1.25.
CGTCCAAGGTCTATGCTAGGTCAGTGAAAGCATT showed a PBM binding z-score of 0.687.
With TCGAGAAGGTTACCAATGGGGCATTCAGCTTTCT the PBM binding z-score was -0.839.
Work on GCATATAGGTAATACAAGCTGAAAGTCCGATTGT yielded a PBM binding z-score of -0.467.
TCTTGTAGATCAACAAGAGGTTAAGAAAGATCGA showed a PBM binding z-score of -0.94.
In the case of ACTAGCAGGCCATGGGTCACTCAAGATTAGTCCG, the PBM binding z-score is reported as -0.31.
CGAACTAGGTAAGAACAGGACAGTGAAGGATGAT was tested, and the PBM binding z-score was -0.177.
In the case of ACTAGTTCGTCAGCTGAGGTCACACACAATTCGG, the PBM binding z-score is reported as 5.07.
TAGCCTGGGTCATTGGGCCAGTATAGTACGCATC gave a PBM binding z-score of -0.547.

From the supplement of paper PMC6555819
